Assay results from PubChem BioAssay (NCI).
The panel holds about 83,000 compounds, 20% with a hit somewhere; the sample as a whole holds those more often.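 Method: cells in 96-well plates; compound added at one concentration; 48 h incubation; percent growth measured; values under 10 scored active.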 Unmarked numbers belong to inactive results. The source made the active and inactive calls.

Experiments:
Test in all cases: NCI-60 one-dose screen, 48 h (100 = growth as untreated, 0 = no growth, -100 = all killed)
Conditions in all cases: 10 µM unless noted
HCT-15 colon = test system: HCT-15 colon
HT29 colon = test system: HT29 colon
SNB-75 CNS = test system: SNB-75 CNS
SNB-19 CNS = test system: SNB-19 CNS
U251 CNS = test system: U251 CNS
PC-3 prostate = test system: PC-3 prostate
SK-MEL-5 melanoma = test system: SK-MEL-5 melanoma
UACC-62 melanoma = test system: UACC-62 melanoma
LOX IMVI melanoma = test system: LOX IMVI melanoma
SK-MEL-28 melanoma = test system: SK-MEL-28 melanoma

Row | SMILES | growth (HCT-15 colon) | growth (HT29 colon) | growth (SNB-75 CNS) | growth (SNB-19 CNS) | growth (U251 CNS) | growth (PC-3 prostate) | growth (SK-MEL-5 melanoma) | growth (UACC-62 melanoma) | growth (LOX IMVI melanoma) | growth (SK-MEL-28 melanoma)
1 | CCOC(=O)/C(F)=C/C1CC1CCc1cccc(C(F)(F)F)c1 (stereo not given) | 101% | 107% | 102% | 97.1% | 113% | 105% | 100% | 96.5% | 102% | 98.8%
2 | CCOC(=O)/C(F)=C/C1CC1C1CCCCC1 (stereo not given) | 102% | 111% | 95.2% | 98.5% | 105% | 102% | 99.8% | 95.5% | 98% | 100%
3 | CN(C)CCn1c2ccc(N)cc2c2nc3ccccc3nc21 | 21.1% | 21.3% | 54.2% | 32.1% | 33.4% | 38.6% | 27% | 35.2% | 9.95% (active) | 54.5%
4 | N/C(=N\OC(=O)CSc1nc2ccccc2s1)c1ccc2ccccc2c1 | 101% | 103% | 86.7% | 99.9% | 96.4% | 93.6% | 101% | 91.4% | 99.8% | 106%
5 | O=c1[nH]c(CCl)nc2c1cnn2-c1ccccc1 | 99.9% | 115% | 93.6% | 96.4% | 103% | 105% | 99% | 96.2% | -38.5% (active) | 107%
6 | O=C(NCCCNc1cc(-c2cn(-c3ccccc3)nc2-c2cccc(O)c2)ccn1)Nc1cc(C(F)(F)F)cc(C(F)(F)F)c1 | 33.4% | 31.7% | 64.2% | 68.5% | 51.5% | 39.9% | 55.7% | 73% | 81.2% | 83.7%
7 | CCOC(=O)c1c(NCC(=O)Nc2ccc(Br)cc2)sc2c1CCCC2 | -14.2% (active) | 25.7% | 46.2% | 56.7% | -6.08% (active) | 55% | 39.8% | 46.9% | 4.11% (active) | 67.6%
8 | CCOC(=O)C1=C(C)Nc2nnc(Nc3ccccc3)n2C1c1ccccc1 (stereo not given) | 58.1% | 79.4% | 70.5% | 81.6% | 45.4% | 73.5% | 89.9% | 75.3% | 59.2% | 89.9%
9 | O=C(COc1ccc(C2SCC(=O)N2c2ccccc2)cc1)c1ccccc1 (stereo not given) | 97.2% | 105% | 87.5% | 99.4% | 95.8% | 80.5% | 94.4% | 68.6% | 93.3% | 105%
10 | c1ccc(-c2n(Cc3ccc4ccccc4c3)c3c4ccccc4c4ccccc4c3[n+]2Cc2ccc3ccccc3c2)cc1 | -76.7% (active) | -67.2% (active) | -54.3% (active) | -88.5% (active) | -78.7% (active) | -78.6% (active) | -98.5% (active) | -87.6% (active) | -86.2% (active) | -87.3% (active)
11 | C=CCn1c(SCC(=O)Nc2cccc(C(=O)/C=C/c3cc(OC)c(OC)c(OC)c3)c2)nc2ccccc2c1=O | 11.6% | -23.4% (active) | 33.9% | 53.8% | 9.44% (active) | 51.6% | 82.5% | 48.8% | 10% | 83.8%
12 | CC[C@@](C)(NC(=O)C(C)(C)NC(=O)[C@@H](NC(=O)[C@@H]1CCCN1C(=O)C(C)(C)NC(=O)[C@H](CC(C)C)NC(=O)CNC(=O)C(C)(C)NC(=O)[C@@H](NC(=O)C(C)(C)NC(=O)[C@H](CCC(N)=O)NC(=O)[C@H](C)NC(=O)C(C)(C)NC(=O)[C@H](C)NC(=O)C(C)(C)NC(=O)[C@@H]1CCCN1C(=O)C(C)(C)NC(C)=O)C(C)C)C(C)C)C(=O)N[C@@H](CCC(N)=O)C(=O)N[C@@H](CCC(N)=O)C(=O)N[C@H](CO)Cc1ccccc1 | 98% [4.25 µM] | 17.4% [4.25 µM] | 3.47% [4.25 µM] (active) | 21% [4.25 µM] | 33.1% [4.25 µM] | 16.2% [4.25 µM] | -39.8% [4.25 µM] (active) | 47.5% [4.25 µM] | 4.55% [4.25 µM] (active) | 27.5% [4.25 µM]
13 | CC(=O)C1=NN(c2ccc(Cl)cc2)C(=O)CN1C | 100% | 102% | 106% | 103% | 97.6% | 98.1% | 102% | 97.7% | 98.3% | 102%
14 | O=C1CC2(CCOCC2)Oc2ncccc21 | -62.6% (active) | 49.8% | 115% | 51.4% | 22.3% | 88.7% | 100% | 61.1% | -78.7% (active) | -22.3% (active)
15 | C/C(=N/Nc1nc(N/N=C(/C)c2ccc([N+](=O)[O-])cc2)nc(N2CCOCC2)n1)c1ccc([N+](=O)[O-])cc1 | 66.1% | 80.6% | 80.6% | 63.1% | 92.6% | 76.6% | 67.1% | 85.3% | 38.9% | 83.8%
16 | CCCCSc1nnc(-c2ccc(-c3ccc(Cl)cc3)nc2C)o1 | 92.6% | 97.2% | 90.3% | 97.8% | 104% | 91.9% | 99.3% | 84.1% | 101% | 99.9%
17 | CC(C)(C)n1nnnc1C(Nc1nccs1)c1cc2cccc3ccc4cccc1c4c32 (stereo not given) | 93.2% | 104% | 95.7% | 88.8% | 89.3% | 90.1% | 94% | 48.8% | 96.3% | 101%
18 | O=C(NNc1nc2cc(F)cc(F)c2n2cccc12)c1ncccn1 | 26.2% | 25.4% | -7.95% (active) | 20% | 14.4% | 31.6% | -40.9% (active) | 2.21% (active) | 5.13% (active) | 22.8%
19 | CCOP(=O)(OCC)OC[C@]12CCC(C)(C)C[C@H]1C1=CC[C@@H]3[C@@]4(C)C/C(=C\c5cccnc5)[C@H](OP(=O)(OCC)OCC)C(C)(C)[C@@H]4CC[C@@]3(C)[C@]1(C)CC2 | 14.4% | 12% | 80.2% | 40% | 14.7% | 15.6% | -61.3% (active) | 25.5% | 22% | 34.5%
20 | COc1cc2oc(-c3cccc(NC(=O)c4cc(NC(=O)[C@H](C)N)ccc4Cl)c3)cc(=O)c2c(OC)c1OC | 79.8% | 115% | 96.1% | 88.8% | 95.3% | 81.2% | 86% | 89.3% | 80.9% | 106%
